D1 ag – agonists of human D1 dopamine receptor; P21728; HEK293 T-REx D1 cells, calcium flux, agonist mode; activation, % at 2 µM; 360,000 compounds, 1% hits; AID 504660; further: 0% is about no effect
Target sequence (P21728 whole entry, looked up): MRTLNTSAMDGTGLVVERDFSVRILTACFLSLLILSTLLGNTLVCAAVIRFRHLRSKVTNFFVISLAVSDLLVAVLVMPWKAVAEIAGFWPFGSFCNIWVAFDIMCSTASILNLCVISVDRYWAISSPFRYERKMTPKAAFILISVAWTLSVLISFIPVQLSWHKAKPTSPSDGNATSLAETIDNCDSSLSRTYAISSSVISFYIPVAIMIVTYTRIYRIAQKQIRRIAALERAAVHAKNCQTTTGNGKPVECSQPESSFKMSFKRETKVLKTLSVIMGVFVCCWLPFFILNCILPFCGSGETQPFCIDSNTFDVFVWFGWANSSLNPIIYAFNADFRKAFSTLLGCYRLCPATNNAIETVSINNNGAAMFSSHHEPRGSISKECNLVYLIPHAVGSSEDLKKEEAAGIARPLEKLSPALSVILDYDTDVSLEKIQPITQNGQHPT
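Agonism was scored from calcium flux recorded over 180 s (1 read/s) after pintool compound addition, following a 10-cycle baseline. Cells were inducible force-coupled HEK293 TREx D1, plated overnight at 30 C and loaded with no-wash calcium dye.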
D1 antagonist – human D1 dopamine receptor antagonism. P21728. HEK293 TREx D1 cells, calcium flux, dopamine EC80; stronger effect = lower value. activity change, negative = inhibition, % at 10 µM. 360,000 compounds, 3.2% hits; in the data active means activity change below about -30%; further: on the % scale 0 is the no-effect control and ±100 the full control effect
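Using tetracycline-induced force-coupled D1 Hek293 cells and a calcium dye, signals were followed for 180 s after compound, then for 180 s after EC80 dopamine, to detect inhibitors.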
D1 PAM – enhances dopamine response at the human D1 receptor; 360,000 compounds, 0.036% hits; P21728; HEK293 TREx D1 cells, calcium flux, dopamine EC20 potentiation; potentiation, % at 10 µM; AID 504651; in the data active means potentiation above about 30%; further: 0% is about no effect
TRHR ag – TRH receptor (human) agonism; AID 493084; activation, % at 2 µM; 360,000 compounds, 0.18% hits; TRHR cells, calcium flux fluo-8, FDSS agonist mode; further: 0% is about no effect
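In this calcium-flux screen, cells bearing human TRHR are dye-loaded with fluo-8, baselined for 10 cycles, then exposed to library compounds; positive kinetic calcium responses during the agonist phase mark hits, with TRH as control.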
TRHR enhancer – TRH receptor (human) allosteric enhancement; P34981; TRHR cells, fluo-8 calcium fluorescence, EC20 TRH enhancement; enhancement, % at 2 µM; 360,000 compounds, 0.66% hits; in the data active means enhancement above about 30%; further: 0% is about no effect
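Enhancer read-out: after compound pinning and an initial kinetic agonist-mode read, an EC20 of TRH (10 nM final) was injected and fluo-8 calcium signal (Ex 480/Em 530) followed at 1 s/cycle for 100 cycles in TRHR-expressing cells.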
Starred values were filed as active, the others as inactive; / = not tested or not shown; ! = not confirmed by another sample. The list is not random: actives were taken first. Their share in the collection is about 4.7%. Unless noted, no stated cut-off is given here; in the data, active means activation above about 30%; inactive means the rest.

SMILES	D1 ag	D1 antagonist	D1 PAM	TRHR ag	TRHR enhancer
CC(=O)N1CC(C)Sc2ccc(S(=O)(=O)NCc3ccc(F)cc3)cc21 (stereo not given)	11	-37*	-2	0	2
CCCc1nc2ccccc2n1CC(O)COc1ccc(NC(C)=O)cc1 (stereo not given)	3	-34*	-4	0	7
CC(C)C[C@H](NC(=O)OC(C)(C)C)c1nnc(SCc2cccc(F)c2)o1	31*	-13	6	0	4
CC1=C(C(=O)Nc2cccnc2)C(c2ccc(F)cc2)n2nc(SCc3ccccc3)nc2N1 (stereo not given)	3	-7	3	1	3
COc1cccc(CNc2nc3ccccc3c3nc(-c4cccc(C)c4)nn23)c1	4	-14	-5	1	-9
COc1ccc(S(=O)(=O)N2CCN(c3ccccc3F)CC2)cc1-c1noc(C)n1	6	-34*	-3	74*	-7
CCOc1cccc(-c2cc(C(=O)Nc3ccon3)c3ccccc3n2)c1	-2	-5	-2	0	2
CC(C)OCCCNc1ncnc2sc3c(c12)CCCC3	7	-9	2	-1	-6
CCCCc1ccc(N/C(N)=N/c2nc(C)cc(C)n2)cc1	64*	-8	4	23	-3
CCCSc1ncc(Cl)c(C(=O)Nc2c(C(=O)Nc3ccc(C)cc3)oc3ccccc23)n1	1	0	0	0	19
O=C(NC1CC2CCCC(C1)N2Cc1ccccc1)c1ccc([N+](=O)[O-])cc1 (stereo not given)	4	-57*	1	0	3
CC(C)(C)NC(=O)C(c1ccccn1)N(C(=O)c1csnn1)C1CCCCC1 (stereo not given)	4	-8	1	0	2
O=C(CN(C(=O)CCC(=O)Nc1nccs1)c1ccc(F)cc1)NCc1ccccc1	2	12	-3	0	-4
Cn1c(SCC(=O)Nc2ccc(F)cc2)nnc1C1CC1	1	-1	-6	1	-4
COc1ccc(N2CCN(C(=O)c3cnc(SC)nc3C)CC2)cc1	0	-63*	-1	0	-1
Cc1ccc2c(c1)C(c1ccc(F)cc1)N(C(=O)c1ccc(OC(C)C)cc1)CC(=O)N2 (stereo not given)	4	10	2	0	-6
CNC(=O)c1ccc(Nc2nnc(-c3ccc(C)c(S(=O)(=O)NC(C)(C)C)c3)c3ccccc23)cc1	-1	-7	-2	0	-5
CCCN1CN=C(Nc2nc3ccccc3o2)NC1	1	-5	0	2	10
O=[N+]([O-])c1ccc(CNc2ccc(Cl)cc2)s1	5	-37*	-9	0	-2
CCC(C)NC(=O)c1ccc(NS(=O)(=O)c2ccc3[nH]c(=O)[nH]c3c2)cc1 (stereo not given)	1	-33*	-3	0	-2
Cc1cc2[nH]c(=O)cc(-c3ccccc3)n2n1	3	-5	4	0	-8
O=C(CCS(=O)(=O)c1cc(Br)cc2c1N(C(=O)C1CC1)CC2)Nc1ccc(F)cc1	6	5	-1	-1	7
O=C1NC(=S)S/C1=C/c1ccc(N2CCOCC2)o1	7	-3	2	-1	6
COC(=O)CN1C(CN2CCOCC2)=Nc2ccc(Br)cc2C1c1ccccc1 (stereo not given)	1	-49*	-7	1	4
COc1ccc(Cl)cc1-n1nnc(-c2nc(-c3ccccc3)no2)c1C	2	-57*	-1	0	-20
SMILES	D1 ag	D1 antagonist	D1 PAM	TRHR ag	TRHR enhancer
CC(=O)C1=C(O)C(=O)N(c2cccc(C(=O)O)c2)C1c1ccccc1F (stereo not given)	3	-87*	4	0	-4
COc1cccc(C(C2C(=O)CC(C)(C)CC2=O)C2C(=O)CC(C)(C)CC2=O)c1	2	-1	4	-1	-3
COc1ccc(S(=O)(=O)c2c(Nc3c(C)cccc3C)sc(C(=O)c3ccc4c(c3)OCO4)c2N)cc1	31*	13	-1	1	5
O=C(Nc1ccc(Cc2ccncc2)cc1)c1ccc(Br)o1	1	-9	-8	-1	-4
O=C(NC1CCCC1)c1ccc2c(=O)n(Cc3ccccc3)c(SCc3ccccc3F)nc2c1	3	9	-3	1	0
CC(C)c1ccc(CNC(=O)CCc2ccccc2)cc1	2	-7	4	0	8
COC(=O)C(Cc1c[nH]c2ccccc12)NC(=O)COc1cccc(C)c1 (stereo not given)	5	-12	-2	0	-1
COc1cc(NC(=O)c2cc(OC)c(OC)c(OC)c2)ccc1NC(=O)c1cccs1	0	-19	-4	0	13
Cc1nn2c(NCCCN(C)C)c3c(nc2c1-c1ccccc1)CCCC3	20	-38*	-4	1	3
Cc1ccc(S(=O)(=O)c2cn(C)c3cc(N4CCCCCC4)c(F)cc3c2=O)cc1	1	0	1	-1	12
C#CCOCCOCCOCCNc1nc(N2CCN(C(=O)CCCCCCCCCCNC(=O)Cn3cc(CCCCCN)nn3)CC2)nc(N2CCN(C(=O)CCCCCCCCCCNC(=O)[C@H](CO)n3cc(CCCCCN)nn3)CC2)n1	85*	66	14	13	-2
CCN(Cc1ccccc1)C(=O)Cn1c(=O)n(-c2ccccc2)c(=O)c2c1c1cc(C)ccc1n2C	2	-3	-2	-1	-8
CCC(=O)c1ccc(OC(=O)Cc2ccc(OC)cc2)cc1	2	-33*	-9	1	38*
Cc1ccc(CCNC(=O)C2CC(c3cccc(F)c3)=NO2)cc1 (stereo not given)	3	-62*	4	-1	0
Cc1ccccc1CN1CCC(CNc2ncnc3onc(-c4ccc(F)cc4)c23)CC1	2	19	6	-2	36*
C/C(CC(=O)N1CCN(C=O)CC1)=N\NC(=O)c1ccc(Cl)cc1	0	5	-4	1	-7
Cc1cc2c(s1)c1cnn(Cc3c(F)ccc(C)c3Cl)c(=O)c1n2C	3	-23	3	1	-5
C=Cc1ccc(Cn2c(=O)n(-c3ccc(C)cc3)c(=O)c3c2c2cc(OC)ccc2n3C)cc1	3	-10	-2	1	3
Cc1cc(C)c(OCC(=O)N(Cc2ccc(N(C)C)cc2)CC2CCCO2)c(C)c1 (stereo not given)	1	5	0	-1	3
Cc1ccc(N=Cc2sc(O)c3ccccc23)cc1	302*	-39*	16	66*	5
Cc1ccc(Oc2ccc(NC(=O)C3=CC=CN4CCS(=O)(=O)N=C34)cc2)cc1	32*	2	-9	0	-9
Cc1cc2c(=O)n(CC(=O)N3CCN(c4ccccc4)CC3)cnc2s1	-1	0	-3	-2	1
CCC1OC23CCCCC2C(C#N)(C(=N)O3)C1(C#N)C#N (stereo not given)	5	-18	-7	6	-2
Cc1ccc(-c2nc3c4ccccc4n(CC(=O)N4CCN(c5ccccc5F)CC4)c(=O)n3n2)cc1	-2	/	0	0	-3
Cc1ccc(OCCn2nc3ccccc3n2)c(C)c1	4	-24	-13	1	39*

Source: PubChem BioAssay
